In PubChem BioAssay (NCI):
This is part of a sample that, as a whole, favours compounds with a hit. Of some 83,000 tested, about 20% had one in any assay.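 Note: values are percent growth. 100 is the growth of untreated cells, values between 100 and 0 indicate rising inhibition; between -100 and 0 indicates cell death.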 Activity calls are given as the source filed them. The calls were made as follows: active = growth percent below 10; inactive = the rest.

What was measured:
Test in all cases: NCI-60 one-dose screen, 48 h (100 = growth as untreated, 0 = no growth, -100 = all killed)
Conditions in all cases: 10 µM unless noted
[1] = test system: HCT-15 colon
[2] = test system: HT29 colon
[3] = test system: SNB-75 CNS
[4] = test system: SNB-19 CNS
[5] = test system: U251 CNS
[6] = test system: PC-3 prostate
[7] = test system: SK-MEL-5 melanoma
[8] = test system: UACC-62 melanoma
[9] = test system: LOX IMVI melanoma
[10] = test system: SK-MEL-28 melanoma

Measured: growth

Cc1cnc(N)nc1OCC(C)(C)CNC(=O)c1cccc(-c2ccc(S(=O)(=O)Nc3ccc4c(c3)N(C(=O)C3CC3)CCC4)cc2)c1
active: [7] -36.1%
inactive: [1] 67.6% | [2] 42.1% | [3] 48.1% | [4] 67.9% | [5] 59.4% | [6] 51.8% | [8] 47.8% | [9] 76.6% | [10] 82.4%

CC/C=C(\C)C(CCC)(CN=O)C(=O)OCC (stereo not given)
inactive: [1] 99.6% | [2] 106% | [3] 81.9% | [4] 105% | [5] 99.3% | [6] 98.3% | [7] 111% | [8] 110% | [9] 99.7% | [10] 116%

COc1ccc(NCc2cn(-c3ccc(C(=O)O)cc3)nc2-c2ccc(C(=O)O)cc2)cc1C(F)(F)F
inactive: [1] 105% | [2] 101% | [3] 84% | [4] 96.4% | [5] 93.7% | [6] 102% | [7] 94.8% | [8] 94.3% | [9] 97.4% | [10] 97.3%

CC(C)=CC/C=C(/C)[C@H]1CC[C@]2(C)[C@@H]1CC[C@@H]1[C@@]3(C)CCCNC(C)(C)[C@@H]3CC[C@]12C
active: [1] -53.6% [100 µM] | [2] -64.7% [100 µM] | [3] -84.4% [100 µM] | [4] -63.1% [100 µM] | [5] -63.3% [100 µM] | [6] -65% [100 µM] | [7] -71.2% [100 µM] | [8] -95.2% [100 µM] | [9] -46% [100 µM] | [10] -87.1% [100 µM]

CCCC(NC(=O)OCc1ccccc1)C(=O)O (stereo not given)
inactive: [1] 103% | [2] 104% | [3] 84% | [4] 99.4% | [5] 104% | [6] 93.8% | [7] 90.1% | [8] 89.6% | [9] 99.5% | [10] 92.8%

O=C(Nc1ccc(Oc2ccc(F)cc2)c(Cl)c1)c1cccnn1
inactive: [1] 77.6% | [2] 76.7% | [3] 87.8% | [4] 66.2% | [5] 62.9% | [6] 64.4% | [7] 30.7% | [8] 62.5% | [9] 72.8% | [10] 90.9%

CC1(C)NCCC[C@]2(C)[C@H]3C=CC4=C5C[C@](C)(CO)CC[C@]5(C)CC[C@@]4(C)[C@]3(C)CC[C@@H]12
active: [1] -89.3% [100 µM] | [2] -62.1% [100 µM] | [3] -97.7% [100 µM] | [4] -90.4% [100 µM] | [5] -59.7% [100 µM] | [6] -79.1% [100 µM] | [7] -91.5% [100 µM] | [8] -94.3% [100 µM] | [9] -91.5% [100 µM] | [10] -97.3% [100 µM]

CC1(C)C(=O)/C(=C\c2cccnc2)C[C@]2(C)[C@H]3CC[C@@H]4[C@H]5[C@H](C(=O)/C=C/c6cccnc6)CC[C@]5(C(=O)O)CC[C@@]4(C)[C@]3(C)CC[C@@H]12
active: [1] -74.6% [100 µM] | [2] -72% [100 µM] | [3] -96.5% [100 µM] | [4] -83.3% [100 µM] | [5] -82.3% [100 µM] | [6] -38.4% [100 µM] | [7] -73.5% [100 µM] | [8] -89.8% [100 µM] | [9] -68.9% [100 µM] | [10] -71.7% [100 µM]

COc1ccc2nc3ccccc3c(NCCNCCO)c2c1
inactive: [1] 19.6%
active: [2] -11.9% | [3] -53.2% | [4] 1.53% | [5] 6.95% | [6] 4.92% | [7] -32.9% | [8] -70.2% | [9] -52.2% | [10] -70.4%

CC(C)=CC/C=C(/C)[C@H]1CC[C@]2(C)[C@@H]1CC[C@@H]1[C@@]3(C)CCC(=O)NC(C)(C)[C@@H]3CC[C@]12C
active: [2] -0.044% [100 µM] | [5] -67% [100 µM] | [7] -93.5% [100 µM] | [8] -24.4% [100 µM] | [9] -90.1% [100 µM] | [10] -77.3% [100 µM]
inactive: [1] 11.7% [100 µM] | [3] 19.7% [100 µM] | [4] 24.9% [100 µM] | [6] 16.5% [100 µM]

CCN(CC)c1ccc(/C=C/C=C2\NC(=O)NC2=O)cc1
inactive: [1] 29.5% | [3] 33.8% | [4] 34.6% | [5] 29.1% | [6] 18.9% | [8] 33% | [9] 33.2% | [10] 57.5%
active: [2] -30.1% | [7] 8.64%

O=C1Nc2ccccc2/C1=C/C(=O)c1ccc(N2CCCCC2)cc1
inactive: [1] 79.8% | [2] 32.8% | [3] 91.4% | [4] 86.5% | [5] 52.7% | [6] 52.7% | [7] 93.2% | [8] 68.6% | [9] 43.3% | [10] 105%

CC(=O)OC[C@]12CC[C@@H]([C@@H](C)C(N)=O)[C@@H]1[C@H]1CC[C@@H]3[C@@]4(C)CC[C@H](OC(C)=O)C(C)(C)[C@@H]4CC[C@@]3(C)[C@]1(C)CC2
active: [1] -44.1% [100 µM] | [2] -77.7% [100 µM] | [3] -47.8% [100 µM] | [4] -40% [100 µM] | [5] -51.4% [100 µM] | [6] -47.4% [100 µM] | [7] -71.9% [100 µM] | [8] -83% [100 µM] | [9] -85.5% [100 µM] | [10] -73.2% [100 µM]

CCNc1cc2c(cc1Br)-c1ccccc1C2=O
inactive: [1] 77.6% | [2] 97.4% | [3] 78.1% | [4] 96% | [5] 96.3% | [6] 81.4% | [7] 95.2% | [8] 86.9% | [9] 88.1% | [10] 114%

CCN(CC)CCCNCc1cc(-c2ccccc2)nc2ccccc12
inactive: [1] 15.3% | [2] 55.1% | [3] 73.6% | [4] 82.5% | [5] 21.5% | [6] 75% | [7] 69.6% | [8] 95.6% | [10] 92.7%
active: [9] 9.8%

CCOc1ccc(/C=C(\C#N)c2cc3ccccc3[nH]2)cc1
inactive: [1] 28.8% | [2] 13.8% | [3] 67.1% | [4] 80.2% | [5] 41.7% | [6] 68.2% | [7] 72.2% | [8] 43.9% | [9] 46.4% | [10] 69.7%

COc1cc(C)cc2oc3oc(=N)c(C(=O)c4ccccc4)cc3c(=O)c12
inactive: [1] 103% | [2] 108% | [3] 86.2% | [4] 99.4% | [5] 107% | [6] 103% | [7] 96.8% | [8] 93.5% | [9] 95.6% | [10] 98%

COc1ccc(-c2cc(-c3ccc(Cl)cc3)nc(SCCCCCCC(=O)NO)n2)cc1
active: [7] -6.04% | [9] -17.6%
inactive: [1] 15.5% | [2] 10.8% | [3] 34.5% | [4] 35.9% | [5] 19% | [6] 49.2% | [8] 14.9% | [10] 57.6%

C/C=C/C1OC23CCCCC2C(C#N)(C(=N)O3)C1(C#N)C#N (stereo not given)
inactive: [1] 85% | [2] 109% | [3] 85.9% | [4] 101% | [5] 102% | [6] 98.1% | [7] 99.1% | [8] 87% | [9] 81.9% | [10] 109%

COc1ncc(-c2ccc3nccc(C#CCCCCC(=O)O)c3c2)cc1NS(=O)(=O)c1ccc(F)cc1F
active: [3] -12.5% | [8] -12.6% | [10] 7.69%
inactive: [1] 27.7% | [2] 16.1% | [4] 31.1% | [5] 31.6% | [6] 19.8% | [7] 10.3% | [9] 28.2%

c1ccc(-c2nc(N3CCCNCC3)c3nc(-c4ccccc4)oc3n2)cc1
active: [1] -80.4% | [2] -63.4% | [5] -90.9% | [6] -27.3% | [8] -77.8% | [9] -95.7%
inactive: [3] 53.1% | [4] 70.4% | [7] 55.6% | [10] 83.7%

Nc1cccc2c1C(=O)c1cccc(NC(=O)c3ccccc3)c1C2=O
active: [2] 2.96% | [3] 6% | [9] 8.96%
inactive: [1] 28.6% | [4] 45.3% | [5] 22.9% | [6] 32.5% | [7] 12.3% | [8] 48.4% | [10] 44.6%

COc1ccc2nc3c(cc2c1)C(=O)CC(c1ccccc1)C3 (stereo not given)
inactive: [1] 24.8% | [4] 34.3% | [5] 45% | [6] 28.8% | [7] 30.2% | [8] 36.9% | [9] 36.1% | [10] 54.6%
active: [2] 9.97% | [3] -9.09%

CC(C)C1=NOC(=O)C1=Cc1cn(-c2ccccc2)nc1-c1ccccc1
inactive: [1] 77.4% | [2] 49.2% | [3] 72.5% | [4] 74.8% | [5] 53% | [6] 67.9% | [7] 91.6% | [8] 76.1% | [9] 18% | [10] 95.1%
